# Inconclusive results are not listed. The source made the active and inactive calls. How the source made its calls: active means hit-call score of the fitted dose curve at least 0.9, where 1 is the maximum; inconclusive means response in the unintended direction; inactive means score below 0.9.
# Target: human CYP2D6, CYP2D6 (gene 1565) (UniProt P10635)
# Experiment: NVS_ADME_hCYP2D6: NovaScreen (NVS) CYP450-related Enzyme Activity (ADME) Assay for human CYP2D6 (AID 2283107)
# Outline: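 Compounds were first tested in duplicate at 10 uM against recombinant enzyme produced in insect cells, with substrate turnover measured by fluorescence after 1 hour. Decreased signal, referenced to acetonitrile vehicle, was taken as reduced enzyme activity. Active chemicals went on to concentration-response testing.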
# Chain of human CYP2D6, CYP2D6 (gene 1565) (P10635 whole entry, looked up): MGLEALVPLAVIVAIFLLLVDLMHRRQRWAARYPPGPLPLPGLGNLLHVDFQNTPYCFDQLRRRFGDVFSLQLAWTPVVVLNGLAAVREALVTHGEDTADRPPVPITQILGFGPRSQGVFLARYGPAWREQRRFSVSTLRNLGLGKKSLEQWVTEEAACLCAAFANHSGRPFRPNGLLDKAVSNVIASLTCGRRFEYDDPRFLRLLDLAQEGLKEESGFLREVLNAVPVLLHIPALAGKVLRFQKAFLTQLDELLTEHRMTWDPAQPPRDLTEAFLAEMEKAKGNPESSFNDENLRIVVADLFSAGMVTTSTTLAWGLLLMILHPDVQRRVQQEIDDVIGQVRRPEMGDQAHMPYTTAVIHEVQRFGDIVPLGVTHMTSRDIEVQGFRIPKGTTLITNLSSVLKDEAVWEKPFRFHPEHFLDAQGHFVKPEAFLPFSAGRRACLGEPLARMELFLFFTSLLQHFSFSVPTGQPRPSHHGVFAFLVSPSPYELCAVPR
SMILES,outcome,AC50
CCCCC(C#N)(Cn1cncn1)c1ccc(Cl)cc1 (stereo not given),inactive,–
CC1(C)C(C=C(Cl)Cl)C1C(=O)OC(C#N)c1cccc(Oc2ccccc2)c1 (stereo not given),–,6.07 µM (active)
N#CN=C1SCCN1Cc1ccc(Cl)nc1,inactive,–
COP(=S)(OC)Oc1ccc([N+](=O)[O-])c(C)c1,–,4.59 µM (active)
CCNP(=S)(OC)O/C(C)=C/C(=O)OC(C)C (stereo not given),–,7.62 µM (active)

# Target: human CYP2C9, CYP2C9 (gene 1559) (UniProt P11712)
# Experiment: NVS_ADME_hCYP2C9: NovaScreen (NVS) CYP450-related Enzyme Activity (ADME) Assay for human CYP2C9 (AID 2283108)
# Outline: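 Fluorescence readout of CYP2C9 activity (SF9-expressed human enzyme) at 0.75 h. The primary screen used 10 uM in duplicate, with concentration-response follow-up for actives; acetonitrile was the negative control.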
# Chain of human CYP2C9, CYP2C9 (gene 1559) (P11712 whole entry, looked up): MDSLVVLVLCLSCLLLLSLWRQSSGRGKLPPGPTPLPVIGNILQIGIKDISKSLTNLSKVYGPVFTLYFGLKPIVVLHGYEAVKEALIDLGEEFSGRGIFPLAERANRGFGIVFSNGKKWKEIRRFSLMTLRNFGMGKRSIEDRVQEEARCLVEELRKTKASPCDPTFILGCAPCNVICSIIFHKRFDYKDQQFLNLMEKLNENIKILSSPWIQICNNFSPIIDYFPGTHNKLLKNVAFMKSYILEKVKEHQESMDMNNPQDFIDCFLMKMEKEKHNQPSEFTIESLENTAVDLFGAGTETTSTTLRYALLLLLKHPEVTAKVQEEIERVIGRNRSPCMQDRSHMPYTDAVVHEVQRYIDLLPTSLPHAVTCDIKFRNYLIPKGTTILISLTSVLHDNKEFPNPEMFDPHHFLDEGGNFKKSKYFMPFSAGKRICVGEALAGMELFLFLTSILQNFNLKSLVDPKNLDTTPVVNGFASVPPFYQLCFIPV
row,SMILES,AC50
1,CCCCOCN(C(=O)CCl)c1c(CC)cccc1CC,5.52 µM (active)
2,CCCCC(C#N)(Cn1cncn1)c1ccc(Cl)cc1 (stereo not given),8.72 µM (active)
3,CC1(C)CCC(=Cc2ccc(Cl)cc2)C1(O)Cn1cncn1 (stereo not given),0.289 µM (active)
4,CC1(C)C(C=C(Cl)Cl)C1C(=O)OC(C#N)c1cccc(Oc2ccccc2)c1 (stereo not given),12.8 µM (active)
5,CC(C)NC(=O)N1CC(=O)N(c2cc(Cl)cc(Cl)c2)C1=O,4.01 µM (active)
6,CCN(CC)c1nc(C)cc(OP(=S)(OC)OC)n1,7.09 µM (active)
7,CC(C)Oc1cccc(NC(=O)c2ccccc2C(F)(F)F)c1,3.19 µM (active)
8,CCNP(=S)(OC)O/C(C)=C/C(=O)OC(C)C (stereo not given),1.79 µM (active)

# Target: Cytochrome P450 2C19 (Homo sapiens) (UniProt P33261)
# Experiment: NVS_ADME_hCYP2C19: NovaScreen (NVS) CYP450-related Enzyme Activity (ADME) Assay for human CYP2C19 (AID 2283113);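 further: potency for inhibition seen as loss of fluorescent signal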
# Outline: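 Chemicals first screened in duplicate at 10 uM against recombinant human enzyme produced in insect cells; confirmed actives then run as concentration series. Fluorogenic substrate turnover read by fluorescence after 1 h, normalised to acetonitrile.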
row,SMILES,AC50
1,CCCCOCN(C(=O)CCl)c1c(CC)cccc1CC,1.28 µM (active)
2,CCCCC(C#N)(Cn1cncn1)c1ccc(Cl)cc1 (stereo not given),0.634 µM (active)
3,CCOP(=S)(OCC)Oc1nc(Cl)n(C(C)C)n1,0.317 µM (active)
4,CC1(C)CCC(=Cc2ccc(Cl)cc2)C1(O)Cn1cncn1 (stereo not given),0.252 µM (active)
5,CCOP(=O)(OCC)Oc1nc(Cl)c(Cl)cc1Cl,4.09 µM (active)
6,CC1(C)C(C=C(Cl)Cl)C1C(=O)OC(C#N)c1cccc(Oc2ccccc2)c1 (stereo not given),7.55 µM (active)
7,CC(C)NC(=O)N1CC(=O)N(c2cc(Cl)cc(Cl)c2)C1=O,2.06 µM (active)
8,CCN(CC)c1nc(C)cc(OP(=S)(OC)OC)n1,0.773 µM (active)
9,COP(=S)(OC)Oc1ccc([N+](=O)[O-])c(C)c1,0.168 µM (active)
10,CC(C)Oc1cccc(NC(=O)c2ccccc2C(F)(F)F)c1,4.9 µM (active)
11,CO/N=C(/C1=NOCCO1)c1ccccc1Oc1ncnc(Oc2ccccc2Cl)c1F,1.41 µM (active)
12,CCNP(=S)(OC)O/C(C)=C/C(=O)OC(C)C (stereo not given),0.107 µM (active)

# Source: PubChem BioAssay (EPA / NIEHS)
